Results filed as inconclusive are left out. Where a call stands in place of a potency, no number is given. Calls of active or inactive are those of the source. Calls follow the shape of the dose curve; as a rule, active = well fitted inhibition curve with a large enough effect; inconclusive = small, poorly fitted or top-dose-only effect; inactive = flat fitted curve, though single readings scatter.
These compounds were tested against Calcium and integrin-binding protein 1 (Homo sapiens) (UniProt Q99828) (assay: Primary qHTS for Identification of Calcium Integrin Binding Protein 1 (CIB1) Competitor (AID 1508620;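 also: GST tagged CIB1 binding a fluorescein labelled alphaIIb integrin peptide tracer; top concentration of the series differs between compounds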)). Details: CIB1-GST / FITC-alphaIIb peptide fluorescence polarization; series mostly up to 57.7 µM.
Calcium and integrin-binding protein 1 (Homo sapiens), sequence (Q99828 whole entry, looked up): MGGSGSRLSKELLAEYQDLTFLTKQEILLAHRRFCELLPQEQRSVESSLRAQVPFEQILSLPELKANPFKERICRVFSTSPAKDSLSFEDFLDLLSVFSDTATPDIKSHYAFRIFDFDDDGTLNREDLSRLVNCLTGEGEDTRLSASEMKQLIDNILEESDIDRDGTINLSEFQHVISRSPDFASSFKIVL
Summary of the method: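 Fluorescence polarization competition: CIB1-GST (1 uM final) preincubated with compound 15 min at room temperature, then FITC-labeled alphaIIb peptide (100 nM final) added for another 15 min. Polarization read at Ex 480/Em 540.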
For C[C@]12CCC[C@](C)(C(=O)O)C1CCC13C=C(CO)C(CCC12)C3 (stereo partly specified), the Potency was “inactive”. For CC[C@H](C)/C=C(C)/C=C/C(=O)Cc1cc(O)c(C)c(O)c1C=O, the Potency was “inactive”. With CCOc1nc2cccc(C(=O)O)c2n1Cc1ccc(-c2ccccc2-c2noc(=O)[nH]2)cc1 the Potency was “inactive”. O=S(=O)(Nc1ccc(C(O)(C(F)(F)F)C(F)(F)F)cc1)c1cccs1 was tested, and the Potency was “inactive”. In the case of C[C@@H]1C(=O)O[C@H]2CC34[C@H]5C[C@@H](C(C)(C)C)C36[C@@H](OC(=O)[C@@H]6O)OC4(C(=O)O5)[C@]21O (stereo partly specified), the Potency is reported as “inactive”. With COc1cc(CCc2ccccc2)c(C(=O)O)c2c1CC(C(C)(C)O)O2 (stereo unspecified) the Potency was “inactive”. For CC1(C)CC[C@]2(C(=O)O[C@@H]3O[C@H](CO)[C@@H](O)[C@H](O)[C@H]3O)CC[C@]3(C)C(=CCC4[C@@]5(C)C[C@@H](O)[C@H](O)[C@@](C)(CO)C5CC[C@]43C)C2C1 (stereo partly specified), the Potency was “inactive”. Cc1cc(O)c(C(C)C)cc1O[C@@H]1O[C@H](CO)[C@@H](O)[C@H](O)[C@H]1O was tested, and the Potency was “inactive”. CC1C/C=C/C=C\CCCCC(O)C/C=C/C(=O)O1 (stereo unspecified) was tested, and the Potency was “inactive”. For O=C(OCc1cccc(O)c1O[C@@H]1O[C@H](CO)[C@@H](O)[C@H](O)[C@H]1O)C1(O)C(=O)C2C=CC1C1C=CC(=O)C(O)(C(=O)OCc3cccc(O)c3O[C@@H]3O[C@H](CO)[C@@H](O)[C@H](O)[C@H]3O)C21 (stereo partly specified), the Potency was “inactive”. COC(=O)CC[C@@H](C)[C@H]1CC[C@H]2[C@@H]3CC(=O)[C@H]4C[C@H](OC(C)=O)CC[C@]4(C)[C@H]3CC[C@]12C was tested, and the Potency was “inactive”.
